Results published in PubChem BioAssay (NCATS).
Records with an inconclusive call do not appear. Unmarked numbers belong to inactive results. Calls of active or inactive are those of the source. Calls come from the whole dose curve; as a rule, active = well fitted cell-killing curve with a large enough effect; inconclusive = small, poorly fitted or top-dose-only effect, or effect the other way; inactive = no such curve, though single readings can be large or run the other way.

Test: Quantitative High-Throughput drug screen in 47 multiple myeloma cell lines against the NCATS MIPE library collection: OCIMY5_PLB cell viability assay (AID 1918988); note: nearly all actives have a fitted effect of over 65% in size;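 for viability, % of control: 100% = DMSO-treated wells and 0% = wells with media alone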
Conditions: OCI-MY5 myeloma viability, ATP luminescence, 48 h; series mostly up to 45.8 µM; viability, % of control: at the top concentration
In short: (§1)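 qHTS format: cells plated (500/well), pin-dosed with MIPE 4.0 compounds, kept 48 h at 37 °C. Readout was CellTiter-Glo luminescence, median RLU.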
Potency is the fitted concentration of half-maximal effect.

SMILES	viability, % of control [%]	Potency
COc1ccc2c(c1)[C@]13CCCCC1C(C2)N(C)CC3 (stereo partly drawn)	126	–
C[C@]12Cc3cn[nH]c3C[C@@H]1CC[C@@H]1[C@H]2CC[C@@]2(C)[C@H]1CC[C@]2(C)O	–	13.2 µM (active)
C[C@]12CCC(=O)C(O)=C1CC[C@@H]1[C@H]3CCC(=O)[C@@]3(C)CC[C@@H]12	–	18.7 µM (active)
CC(C)[C@H]1C(=O)N[C@H](CO)Cc2c[nH]c3cccc(c23)N1C	140	–

Test: Quantitative High-Throughput drug screen in 47 multiple myeloma cell lines against the NCATS MIPE library collection: OPM1_PLB cell viability assay (AID 1918989); note: nearly all actives have a fitted effect of over 40% in size;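 for viability (% of control): 100% = DMSO-only wells and 0% = media-only wells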
Conditions: CellTiter-Glo, 48 h; series mostly up to 45.8 µM; viability (% of control): at the top concentration
In short: as §1

SMILES	viability (% of control) [%]	Potency
CC(N[C@H]1C[C@H]1c1ccccc1)c1ccc2c(c1)OCCO2 (stereo partly drawn)	111	–
O=c1cccc2n1CC1CNC[C@H]2C1	–	20.9 µM (active)
NC1CC1c1ccccc1 (stereo not drawn)	134	–
CC(C)(O)C(=O)Nc1ccc([N+](=O)[O-])c(C(F)(F)F)c1	–	20.9 µM (active)
CCN(CC)C(=O)c1ccc(C2=CC3(CCNCC3)Oc3cccc(O)c32)cc1	157	–
C#CC1(O)CCC2C3CCC4=CC(=O)CCC4(C)C3CCC21C (stereo not drawn)	108	–
CCOP(=O)(OCC)C(C)NC(=O)N(CCCl)N=O (stereo not drawn)	139	–
CCC(=O)OC1CCC2C3CCC4=CC(=O)CC[C@@]4(C)C3CC[C@]12C (stereo partly drawn)	132	–
COc1ccc2c(c1)CN(C)CC2c1ccc(Cl)c(Cl)c1 (stereo not drawn)	–	18.7 µM (active)
c1ccc(CCCN2CCN(CCOC(c3ccccc3)c3ccccc3)CC2)cc1	–	20.9 µM (active)
O=C(O)CNC(=O)c1c(O)c2ccccc2n(Cc2ccccc2)c1=O	160	–
CN(C)NC(=O)CCC(=O)O	144	–
CCOC(=O)c1c(C(C#N)=CN)c2ccc(Cl)c(Cl)c2n1C	104	–
CN(C)[C@@H]1C(=O)C(C(N)=O)=C(O)[C@@]2(O)C(=O)C3=C(O)c4c(O)cccc4[C@@](C)(O)[C@H]3[C@H](O)[C@@H]12	99.9	–
CC(C)N(CCNC(=O)CN1CCCC1=O)C(C)C	135	–
COc1cc([C@@H]2c3cc4c(cc3[C@@H](O)C3COC(=O)C32)OCO4)cc(OC)c1O (stereo partly drawn)	–	0.0526 µM (active)
CCCN1CCO[C@@H]2c3cc(O)ccc3OC[C@@H]21	142	–
CC[C@@H](C(N)=O)N1CCCC1=O	–	26.4 µM (active)
CC1(N2CCC(n3c([C@@H]4CCCNC4)nc4ccccc43)CC2)CCCCCCC1	–	7.43 µM (active)
CC(=CCCC1=CCC(C2=CC(=O)OC2O)OC1O)CCC1=C(C)CCCC1(C)C (stereo not drawn)	–	11.8 µM (active)
C[C@@H]1CC[C@@]2(OC1)O[C@H]1C[C@H]3[C@@H]4CC=C5C[C@@H](O[C@@H]6O[C@H](CO)[C@@H](O[C@@H]7O[C@@H](C)[C@H](O)[C@@H](O)[C@@H]7O)[C@H](O)[C@@H]6O[C@@H]6O[C@@H](C)[C@H](O)[C@@H](O)[C@@H]6O)CC[C@]5(C)[C@@H]4CC[C@]3(C)[C@@H]1[C@H]2C	–	2.96 µM (active)
COc1ccc2c(c1)[C@]13CCCCC1C(C2)N(C)CC3 (stereo partly drawn)	90.3	–
C[C@]12CCC(=O)C(O)=C1CC[C@@H]1[C@H]3CCC(=O)[C@@]3(C)CC[C@@H]12	120	–
CC(C)[C@H]1C(=O)N[C@H](CO)Cc2c[nH]c3cccc(c23)N1C	–	0.372 µM (active)
